Assay results published in PubChem BioAssay AID449746 (Sanford-Burnham Center for Chemical Genomics, 2010).
Hit rate of the full screen: of about 2,000 compounds, about 680 (34%) were called active. No stated cut-off is given here; in the data, active means inhibition mostly above about 28% (no sharp cut-off); inactive means mostly below about 22%. A selection follows.

Experiment: lowers stimulated NF-kB luciferase signal in 697 cells – cell-based, luminescence, single concentration, B-cell NF-kB inhibitor project, confirmation (AID 449746)
Conditions: 697 B-cell NF-kB luciferase, PMA/ionomycin, 16 h; at 4 µM; active compounds read high

| Compound | inhibition |
| --- | --- |
| O=C(CN1C(=O)c2ccccc2S1(=O)=O)N1CCc2ccccc21 | 32.4% (active) |
| Cc1cccc(C(=O)Nc2ccc(CC(=O)O)cc2)c1 | 21.7% (active) |
| OCCCNc1nccc(-c2cc(Nc3cccc(Cl)c3)ncn2)n1 | 85.9% (active) |
| Cn1nccc1C(=O)NC1CCCc2c1cnn2-c1ccc(F)cc1F (configuration not stated) | 105% (active) |
| Clc1ccc(Nc2ccc3ccccc3n2)cc1 | -340% (inactive) |
| COc1ccc(-c2csc(Nc3ccccn3)n2)cc1 | -117% (inactive) |
| Cc1ccc(C(=O)C[n+]2cc(-c3ccccc3)n3c2CCCCC3)cc1 | 11.4% (inactive) |
| CNC(=O)c1ccc(NC(=O)c2cccc(C(F)(F)F)c2)cc1 | 12.7% (inactive) |
| COc1ccc(-c2nc(-c3ccccc3)no2)c(OC)c1 | -330% (inactive) |
| O=C(/C=C/c1ccc(OCc2c(F)cccc2Cl)cc1)N1CCOCC1 | -278% (inactive) |
| Cc1cc2nc(-c3ccc(NC(=O)c4cccnc4)cc3)oc2cc1C | -187% (inactive) |
| CCOc1ccc(N/C=C/C(=O)c2ccccc2)cc1 | -272% (inactive) |
| COc1ccc(C2=Nc3cc(C)ccc3OC2)cc1 | -255% (inactive) |
| CCCCCc1ccc(-c2ccc(C(=O)O)cc2)nc1 | -165% (inactive) |
| COc1ccc(/C=C2\SC(=S)N(CCC(=O)Nc3ccccn3)C2=O)cc1OC | 10.2% (inactive) |
| Cc1ccc(O)c(NC(=O)COc2cc(C)ccc2C)c1 | 28.7% (active) |
| O=c1[nH]c(-c2ccccc2)c(-c2ccccc2)[nH]1 | 25.8% (inactive) |
| Fc1ccccc1/C=N/Nc1cc(N2CCCCC2)ncn1 | -264% (inactive) |
| COc1cccc(NC(=O)[C@H](Cc2c[nH]c3ccccc23)NC(=O)[C@@H]2Cc3ccccc3CN2)c1 | 0.1% (inactive) |
| O=C(Nc1nc2ccccc2s1)c1ccc2c(c1)OCO2 | -466% (inactive) |
| Clc1ccc2nc(CSc3ccccc3)cn2c1 | -248% (inactive) |
| Cn1c(-c2ccc(C(=O)c3ccccc3)s2)nc2ccccc21 | -249% (inactive) |

| Compound | inhibition |
| --- | --- |
| O=C(C1CCC1)N1CCN(S(=O)(=O)c2ccc([N+](=O)[O-])cc2)CC1 | 30.8% (active) |
| Cc1cccc(Nc2nc(-c3ccccc3)cs2)n1 | -201% (inactive) |
| C[C@@H]1C[C@@H]2O[C@H]2/C=C\C=C\C(=O)Cc2c(Cl)c(O)cc(O)c2C(=O)O1 | 79.9% (active) |
| NS(=O)(=O)c1ccccc1NC(=O)c1c(O)c2ccccc2[nH]c1=O | -472% (inactive) |
| CCOC(=O)c1c(-c2ccc(C)cc2C)csc1NC(=O)CSc1nnnn1C | -192% (inactive) |
| COc1ccc(C(=O)n2nc(-c3ccc(Cl)cc3)nc2N)cc1OC | 46.5% (active) |
| C/C(=N\Nc1nc(Nc2ccccc2)nc(N2CCOCC2)n1)c1cccs1 | 34.2% (active) |
| CNc1nc(Nc2ccc(C)c(Cl)c2)nc(N)c1[N+](=O)[O-] | -231% (inactive) |
| COc1ccc(Nc2nc(-c3ccccc3)cs2)cc1 | -131% (inactive) |
| O=C(NCCCN1CCOCC1)c1cc(-c2ccc(Cl)cc2)on1 | 17.5% (inactive) |
| C/C=C(/C)C(=O)OC1Cc2c(ccc3ccc(=O)oc23)OC1(C)C (configuration not stated) | 50.1% (active) |
| COc1cc(N=Cc2c(O)[nH]c3ccccc23)cc(OC)c1OC | 20.8% (inactive) |
| CCOc1ccc(C(c2c(C)[nH][nH]c2=O)c2c(C)[nH][nH]c2=O)cc1OCC | 18.2% (inactive) |
| C=CCSc1nc(N)cc(=O)[nH]1 | -19.9% (inactive) |
| COc1ccc2nc(SCc3ccccc3)nc(C)c2c1 | -295% (inactive) |
| CC(C)CCNC(=O)c1ccc2c(Cl)c3c(nc2c1)CCC3 | -231% (inactive) |
| COc1ccc(/C=N\NC(=O)c2sc(N)nc2C)cc1OC | 7.5% (inactive) |
| CCCNC(=O)c1ccc(N2CCC3(CC2)CC(c2cccc(Br)c2)=NO3)c(NC(=O)c2ccco2)c1 | 16.6% (inactive) |
| Cn1c(=O)cc(SCC(=O)N2CCCC2)c2cc(Cl)ccc21 | 38.2% (active) |
| COc1cccc(/C=C/c2ccc3ccccc3n2)c1OC(C)=O | -459% (inactive) |
| Cc1ccc2cc3cc(C(=O)N4CCCCCC4)oc3nc2c1 | -242% (inactive) |
| Cc1cc(N)n2nc(-c3ccc(C(C)(C)C)cc3)cc2n1 | -470% (inactive) |

| Compound | inhibition |
| --- | --- |
| Cc1cc(Nc2cc(N3CCN(C)CC3)nc(Sc3ccc(NC(=O)C4CC4)cc3)n2)n[nH]1 | 27.8% (inactive) |
| COc1ccc(/C=N/Nc2ccccc2C(=O)O)cc1 | -12.1% (inactive) |
| O=C(NC(Nc1nc2ccc([N+](=O)[O-])cc2s1)(C(F)(F)F)C(F)(F)F)c1ccccc1 | -31.2% (inactive) |
| C=CCOc1ccc(/C=C2\SC(=S)N(CCC(=O)O)C2=O)cc1 | 54.5% (active) |
| CCn1c(O)c(N=NC2=NC(=O)CS2)c2cc(C)ccc21 | 17.4% (inactive) |
| Cc1ccc(OCc2nc3ccccc3n2C)cc1 | -216% (inactive) |
| CCOc1cc(C(=O)N2CCc3cc(OC)c(OC)cc3C2)ccc1OC(F)F | 43.5% (active) |
| CCNC(=O)CCc1nc(-c2ccc(C(C)(C)C)cc2)no1 | 79.3% (active) |
| Cc1cc(N=Nc2ccc3ccccc3c2)ccc1O | -266% (inactive) |
| Cn1nccc1C(=O)NC1CCCc2c1cnn2-c1ccccc1F (configuration not stated) | 97.9% (active) |
| COc1ccc(-n2nnnc2-c2nc3ccccc3s2)cc1 | -323% (inactive) |
| C=CCn1c(C)cc(C2=NNC(=NCC)SC2)c1C | 2.7% (inactive) |
| CC(C)CC(=O)N/C(N)=N/c1nc2ccccc2s1 | -290% (inactive) |
| Cn1c(-c2ccc(F)cc2)cc2onc(-c3ccccc3Cl)c2c1=O | -244% (inactive) |
| CCOc1cccc(/C=C/c2ccc3ccccc3n2)c1OC(C)=O | -337% (inactive) |
| CC(C)C[C@@H](N)c1nnc(SCC(=O)c2ccc(Cl)cc2)o1 | 56.2% (active) |
| COc1c(C)c2c(c(O)c1C/C=C(\C)CCC(=O)O)C(=O)OC2 | -398% (inactive) |
| Cc1ccc(NC(=O)c2cc([N+](=O)[O-])ccc2Cl)c(O)c1 | 11.5% (inactive) |
| OCCN1CCN(C(=S)c2ccc(-c3ccccc3)cc2)CC1 | 47% (active) |
| COc1cc(/C=N/NC(=O)c2ccc(N3CCCC3=O)cc2)ccc1O | -89.1% (inactive) |
| COc1ccc(CNC(=O)[C@@H]2CC=C[C@@H]3CCN(C4CC4)C(=O)[C@@H]32)cc1 | 6.95% (inactive) |
| O=C(O)COc1ccc(-c2nccc(-c3cccs3)n2)cc1 | 55% (active) |

| Compound | inhibition |
| --- | --- |
| O=c1c2c(nc3cc(-c4cccc(Cl)c4)[nH]n13)CCCC2 | -285% (inactive) |
| Cc1cccc(-n2c(C)cc(/C=N\NC(=O)c3cccs3)c2C)c1 | -11.6% (inactive) |
| CC[n+]1cc(C)ccc1/C=C/c1ccc(N(C)C)cc1 | 17.4% (inactive) |
| Cn1c(-c2ccc(C(F)(F)F)cc2)cc2onc(-c3ccccc3)c2c1=O | -301% (inactive) |
| COC(=O)C1=C(C(=O)c2ccc(C)cc2)C(c2ccccc2)n2nnnc2N1 (configuration not stated) | 22.4% (inactive) |
| c1ccc2[nH]c(-c3nc4ccccc4[nH]3)nc2c1 | -191% (inactive) |
| CCc1ccc2oc(-c3ccc(N)cc3)nc2c1 | -417% (inactive) |
| CC(C)(C)c1ccc(Oc2ccc(N)cc2)cc1 | 17.2% (inactive) |
| COc1ccc(C(=O)NC2CCCc3c2cnn3-c2cccc(C)c2C)c(OC)n1 (configuration not stated) | -397% (inactive) |
| Cn1c(=O)n(C)c2cc(C(=O)Nc3ccc4c(c3)OCO4)ccc21 | 35.1% (active) |
| CCOC(=O)c1cc2c(=O)n3ccccc3nc2n(CC(C)C)c1=NC(=O)c1c(-c2c(F)cccc2Cl)noc1C | 33% (active) |
| Cc1ccc(N/C=C/C(=O)c2ccccc2)cc1C | -12.9% (inactive) |
| CC[C@]1(O)CC2CN(CCc3c([nH]c4ccccc34)[C@@](C(=O)OC)(c3cc4c(cc3OC)N(C=O)[C@H]3[C@@](O)(C(=O)OC)[C@H](OC(C)=O)[C@]5(CC)C=CCN6CC[C@]43[C@@H]65)C2)C1 (some centres not stated) | -337% (inactive) |
| O=C(O)CCn1c(O)c(C=C2N=c3ccccc3=N2)sc1=S | 58.5% (active) |
| COc1cccc(-c2nc3cc(C)ccc3o2)c1 | -299% (inactive) |
| COc1ccccc1OCc1nc2ccccc2s1 | -319% (inactive) |
| CCN1/C(=C\c2ccc3ccccc3[n+]2CC)Sc2cc(C)ccc21 | 68.5% (active) |
| COc1ccc(CNC(=O)CNC(=O)c2sc3ccccc3c2Cl)cc1OC | 3.3% (inactive) |
| CCC(=O)Nc1ccc2nn(-c3ccc(F)cc3)nc2c1 | -298% (inactive) |
| Cc1ccc(-n2cc3ccc([N+](=O)[O-])cc3n2)cc1 | -341% (inactive) |
| CCCc1nc2c(C)cc(-c3nc4ccccc4n3C)cc2n1Cc1ccc(-c2ccccc2C(=O)O)cc1 | 28.4% (active) |
